# Test results published in PubChem BioAssay AID1730 (National Center for Advancing Translational Sciences (NCATS), 2009).
# Inconclusive results are not listed. Values without a mark were called inactive. Calls of active or inactive are those of the source. Calls follow the shape of the dose curve; as a rule, active = well fitted inhibition curve with a large enough effect; inconclusive = small, poorly fitted or top-dose-only effect; inactive = no such curve, though single readings can be large or run the other way.
# Test: Counterscreen Assay for Inhibitors of the ERK Signaling Pathway using a Homogeneous Screening Assay
# Settings: AlphaScreen bead counterscreen in cell lysate, 5 h; series mostly up to 45.6 µM; activity change, negative = inhibition: at the top concentration
# Excerpt: qHTS Assay for Inhibitors of the ERK Signaling Pathway using a Homogeneous Screening Assay
# NIH Chemical Genomics Center [NCGC]
# NIH Molecular Libraries Screening Centers Network [MLSCN]
# Assay Submitter (PI): Dr. Wei Zheng, NCGC/NIH
# The Ras/extracellular-signal-regulated kinase (ERK) mitogen activated protein (MAP) kinase signaling pathway (ERK1/2 cascade) plays is a key role in transmitting signals from the cell surface to the nucleus (Nishida and Gotoh 1993; Chang and Karin, 2001). The cascade is initiated by the small G-protein Ras, which recruits Raf […], where activation occurs. Alternatively, this pathway can be activated by elevating intracellular cAMP.
# Activation of the ERK pathway is essential in increased cell division and cell survival. Sustained and constitutive activation of the ERK pathway, however, has been linked to uncontrolled cell proliferation, increased cell survival, and tumor progression. Thus, the ERK has been as an attractive target for cancer chemotherapy in the past few years (Sebolt-Leopold and Herrera, 2004). Given its physiological and pathological importance, assessment of ERK phosphorylation has been broadly performed in both basic research and drug discovery. Most assays for the measurement of ERK phosphorylation use the antibody-based detection methods, such as western blot and ELISA. These assays require multiple reagent additions with cell wash steps and are not suitable for high-throughput screening.
# The current cell-based ERK phosphorylation assay was performed using AlphaScreen platform. AlphaScreen is a two bead-based proximity-dependent chemical energy transfer luminescent assay platform. The assay reagents (ERK SureFire(TM) kit) were supplied from TGR BioSciences (Australia). In the presence of specific antibodies, phosphorylated ERK will bring "donor" and "acceptor" beads to a proximity range (<200 nm), and subsequently lead a chemical luminescent reaction upon exciting donor beads with 680 nm laser. To exclude the assay-related false positives, we used a biotinylated rabbit IgG to perform a counter-screen. The biotinylated antibody mimics the phosphorylated ERK1/2 for bringing streptavidin coated beads and protein-A coated beads to a proximity range for the AlphaScreen detection.
# NCGC Assay Protocol Summary:
# Biotinylated rabbit IgG was used to perform a counter-screen in the context of an AlphaScreen assay kit provided by PerkinElmer. Data were normalized to the controls for basal activity (DMSO only) and 100% activation (25 nM IgG). AC50 values were determined from concentration-response data modeled with the standard Hill equation.
# (1) Seed 4 ul/well of resuspended frozen HEK293 cells containing 2000 cells in white 1536-well plates for overnight with 1% FBS at 37C under a humidified atmosphere containing 5% CO2 and 95% air.
# (2) Add 23 nL compounds in DMSO solution. The final titration was 0.6 nM to 46 uM.
# (3) Incubate at 37C for 30 min.
# (4) Dispense 0.5uL vasopressin (25 nM in final)
# (5) Incubate at 37C for 5 min.
# (6) Dispense 0.5uL of 1:2 diluted 5x lysis buffer.
# (7) Incubate at 37C for 10 min.
# (8) Dispense 1.5uL of mixture of activation buffer and reaction buffer with AlphaScreen beads (streptavidin donor beads and protein-A acceptor beads, 10 ng/well for each).
# (9) Incubate at room temperature for 5 hr.
# (10) Detect the assay plate in an EnVision plate reader (PerkinElmer) using the AlphaScreen detection mode.
# Keywords: ERK, MEK, type-1 vasopressin receptors, homogenous, cell-based kinase assay, MLSMR, MLSCN, NIH Roadmap, qHTS and NCGC
SMILES,Potency,"activity change, negative = inhibition"
O=C1c2ccc(O)c(O)c2C(=O)c2c(O)ccc(O)c21,4.47 µM (active),–
N#CC(C#N)=c1ccc2c(c1)N1C3=C(CCCC3)CC3CCCCC31N=2 (stereo not given),4.47 µM (active),–
Nc1nc2c3ccccc3nc(C3CC3)n2n1,–,-17.4% [at 57.5 µM]
CCN(C1CCCCC1)S(=O)(=O)c1ccc(S(=O)(=O)NCc2ccncc2)cc1,–,9.89% [at 57.5 µM]
CCCNc1ncnc2sc(C)c(C)c12,–,-22.1%
Cc1sc2ncnc(Nc3ccccc3)c2c1C,–,-11.9%
COc1ccc(CC(=O)Nc2cccc(-c3nnc(-c4cccc(C)c4)o3)c2)cc1OC,–,9.16% [at 57.5 µM]
CN(C)c1cc2c(Nc3ccc4c(cnn4Cc4ccccc4)c3)ncnc2cn1,–,-6.45%
COc1ccc(C2=Nn3c(nnc3-c3ccccc3OC)SC2)cc1OC,–,7.65% [at 57.5 µM]
CCCN1C(=O)/C(=C2/C=Cc3ccccc3N2CC)SC1=S,3.55 µM (active),–
O=C(Nc1nccs1)c1cc2sccc2n1Cc1ccc(F)cc1,–,7.37% [at 57.5 µM]
CC1(C)OC(c2ccccc2)=C/C(=C/C=C2C(=O)c3ccccc3C2=O)O1,2.24 µM (active),–
C=C[C@]1(C)CC(=O)[C@@]2(O)[C@@]3(C)C(O)CCC(C)(C)C3C(O)C(OC(C)=O)[C@@]2(C)O1 (stereo not given in full),–,-10.3%
COc1ccc(C(=O)OC(COc2ccccc2)Cn2ccnc2)cc1 (stereo not given),–,-26.4%
CN(C)CCCn1cc(C2=C(c3c[nH]c4ccccc34)C(=O)NC2=O)c2ccccc21,35.5 µM (active),–
Fc1cccc(Nc2ncnc3sc4c(c23)CCC4)c1,–,-7.2%
c1ccc(-c2csc(-c3nc4ccccc4[nH]3)n2)cc1,–,-18.4% [at 57.5 µM]
CCCCOc1cc(CC2CNC(=O)N2)ccc1OC (stereo not given),inactive,–
O=C(c1cccs1)c1no[n+]([O-])c1C(=O)c1cccs1,–,10.5% [at 57.5 µM]
c1ccc(Oc2nc(NCc3ccco3)nc(NCc3ccco3)n2)cc1,–,-16.5% [at 57.5 µM]
COC(=O)c1cc(-c2ccc(OC)c(OC)c2)on1,–,-10.6% [at 57.5 µM]
COc1cc(C2CC(=O)c3c([nH]c(C(=O)OCCOC(C)C)c3C)C2)cc(OC)c1OC (stereo not given),–,4.07% [at 57.5 µM]
c1ccc(Nc2ncnc3ccc(-c4cccnc4)cc23)cc1,–,-11.4%
Cc1cc(-c2ccccc2)n(-c2cc(N/N=C/c3ccccc3O)ncn2)n1,–,-26.9%
Fc1ccc(Nc2ncnc3sc4c(c23)CCC4)cc1,–,-3.12%
